# Screening results deposited in PubChem BioAssay by several laboratories.
# A selection: hits, their analogues and other compounds. The true share with any hit is near 3.6%.
# Mtb FBA inh = Mtb FBA enzyme inhibitors, primary screen, biochemical, fluorescence, strain H37Rv; Fructose-bisphosphate aldolase (Mycobacterium tuberculosis (strain ATCC 25618 / H37Rv)), …; inhibition, % at 1 µM; purified M. tuberculosis FBA, fluorescence read-out; 2.3% of 360,000 active; in the data active = inhibition above about 27%
# Mtb bLac sens = beta-lactam sensitization of Mtb H37Rv, H37Rv; M. tuberculosis H37Rv growth with meropenem, percent inhibition; inhibition, % at 25 µM; 0.27% of 330,000 active; call rule not given here;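 also: growth measured after seven days incubation then overnight dye step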
# Mtb hypoxia inh = PubChem AID 1159583; M. tuberculosis hypoxia-regulated fluorescent reporter, fluorescence; fluorescence inhibition, % (concentration not given with the values); 0.1% of 300,000 active; in the data active = fluorescence inhibition mostly above about 23%, no sharp cut-off; inactive = mostly below about 17%
# GDH-TPI counter = GDH-TPI coupling enzyme inhibitors, primary screen, artefact control for M. tuberculosis FBA inhibitor project, biochemical, absorbance, full deck. GDH-TPI coupled enzyme counterscreen, NADH absorbance. inhibition, % at 4.8 µM. 1.2% of 360,000 active; in the data active = inhibition above about 30%
# DUSP3 inh = VHR1 phosphatase inhibitors, primary screen, biochemical, absorbance, uHTS | Dual specificity protein phosphatase 3 (Homo sapiens), P51452 | recombinant VHR phosphatase, pNPP absorbance | inhibition, % at 13.3 µM | 0.52% of 290,000 active; in the data active = inhibition above about 50%
# Target sequence (P51452 whole entry, looked up): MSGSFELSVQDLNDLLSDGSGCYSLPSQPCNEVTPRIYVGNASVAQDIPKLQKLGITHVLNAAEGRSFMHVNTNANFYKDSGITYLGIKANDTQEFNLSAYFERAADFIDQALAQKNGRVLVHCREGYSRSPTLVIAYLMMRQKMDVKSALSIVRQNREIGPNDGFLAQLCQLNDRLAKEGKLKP
# Hits are given with their value; i = inactive; nt = no result shown; + = active, no number.
SMILES,Mtb FBA inh,Mtb bLac sens,Mtb hypoxia inh,GDH-TPI counter,DUSP3 inh
NNC(=O)c1sc(-c2ccc(Cl)cc2)cc1N,i,i,i,i,51
CC(=NNC(=O)c1cc(-c2ccccc2)nc2c(Cl)cccc12)c1cccnc1,nt,nt,i,nt,nt
CCc1ccc2c(c1)c(N=NC1=NC(=O)CS1)c(O)n2CC,i,i,i,31,i
COc1cc(NC(=O)Nc2cccc(Cl)c2)c(C(=O)O)cc1OC,146,i,i,i,i
CCOC(=O)N1CCN(c2ncnc3c2[nH]c2ccc(OC)cc23)CC1,125,i,i,i,i
O=C(NNC(=S)Nc1ccccc1Cl)c1ccncc1,i,i,i,34,i
COc1ccc(/C=N/n2c(=O)[nH]c3c([nH]c4ccc(F)cc43)c2=O)cc1CN1CCCCC1,82,i,nt,i,i
Cc1ccc(S(=O)(=O)N2CCCN(C(=O)c3cc4ccccc4[nH]3)CC2)cc1,i,i,i,i,50
O=S(=O)(O)c1cccc(N=Nc2c(O)ccc3ccccc23)c1,i,i,35.8,i,i
CC#CCN1c2ccccc2[C@]23CC(C(=O)OC)N(C(=O)c4ccc(Br)cc4)C2=NC(C(=O)OC)=C(C(=O)OC)C13 (some centres not stated),nt,nt,i,nt,nt
CC1CN(C(C)CO)C(=O)Cc2cc(NC(=O)Nc3ccc4c(c3)OCO4)ccc2OC1CN(C)S(=O)(=O)c1cccs1 (configuration not stated),nt,nt,i,nt,nt
COc1ccc(C2C3=C(CCCC3=O)Nc3n[nH]c(C)c32)cc1OC (configuration not stated),i,i,i,i,i
COc1ccc(C2CC(=O)C3=C(C2)Nc2ccccc2NC3c2coc3ccccc3c2=O)cc1OC (configuration not stated),i,i,i,40,i
CC(=NNC(=O)c1nc2ccccn2c1C)c1cc2ccccc2o1,nt,nt,i,nt,nt
COc1cc2c(cc1OC)C(c1cc3cc4c(cc3[nH]c1=O)OCO4)N(C(=O)C1CC1)CC2 (configuration not stated),i,i,i,38,i
O=c1c(-c2ccccc2)c(O)c2c(n1-c1ccccc1)CCCC2,i,i,i,i,i
Cc1cc(C(=O)N/N=C/C=C/c2ccc([N+](=O)[O-])cc2)n[nH]1,i,i,nt,41,i
CCOC(=O)C1C2COc3ccccc3C2N2C(=O)c3cc(F)c(F)cc3NC(=O)[C@@]12C (some centres not stated),nt,nt,i,nt,nt
CCc1cc(=O)oc2cc(C)cc(O)c12,i,i,nt,i,i
CCCc1cc(=O)oc2cc(C)cc(OC(=O)c3ccco3)c12,i,i,i,i,i
Cc1c(C2(O)CCCCC2)[nH]c2ccc(C(F)(F)F)cc12,i,i,nt,i,nt
O=C(CN1C(=O)COc2ccc(Cl)cc21)NCC1CCCO1 (configuration not stated),i,i,i,i,54
O=C1C2C(c3ccc(F)cc3)N3C(=O)N(c4ccccc4)C(=O)[C@@]3(Cc3ccccc3)C2C(=O)N1C1CCCCC1 (some centres not stated),nt,nt,i,nt,nt
CC1=C(C(=O)OCc2cc(C)on2)N2C(=O)C(NC(=O)OCc3cc(C)on3)C2SC1 (configuration not stated),nt,nt,i,nt,nt
CC(=NNC(=O)c1sccc1C)c1cccnc1,nt,nt,i,nt,nt
SMILES,Mtb FBA inh,Mtb bLac sens,Mtb hypoxia inh,GDH-TPI counter,DUSP3 inh
C=CCN(CC=C)c1nc2ccccc2nc1C(C#N)C(=O)OCCOC (configuration not stated),57.4,i,nt,i,i
CSc1c(C#N)c(N)nc2sc(C(=O)c3ccccc3)c(N)c12,i,i,nt,46,i
CC(C)Oc1ccc(CNC(=O)c2ccc3c(c2)N(C)CCS3)cc1,140.4,i,i,i,i
CCc1cc2c3c(c(=O)oc2cc1OC(C)C(=O)O)CCCC3 (configuration not stated),159,i,i,i,i
CCCCC1COCCS(=O)(=O)N1Cc1ccc(C)cc1 (configuration not stated),nt,nt,i,nt,nt
C/C(=N/NC(=O)c1ccco1)c1ccc(Br)s1,i,i,nt,43,i
CN1CCN(c2ccccc2C=NNC(=O)c2cccnc2)CC1,nt,nt,i,nt,nt
CC(C)(C)OC(=O)N1CCC(c2c(C(=O)N3CCN(C(=O)c4ccco4)CC3)cnn2-c2cccc(Cl)c2)CC1,i,i,i,i,58
